Measurements published in the supplement of paper PMC10849652.
About 7,900 targets were measured; listed, in parts, are those with a hit and a random draw of the rest. About 0.6% of all pairs of compound and target were hits. Values without a mark were called inactive.

How the values were obtained:
Experiment in all cases: log2 fold change, soluble protein after heating vs DMSO (PISA); higher = thermal stabilisation; K562 cells, 10 uM, 30 min; active = over 0.2 and 3.5 SD of the protein, either way, in both replicates (recomputed)
[1] = compound: CC1=C(C=C(C=C1)NC(=O)C2=CC(=CC=C2)C(C)(C)C#N)NC3=CC4=C(C=C3)N=CN(C4=O)C
Method in brief: (§1)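 Soluble protein was quantified by TMTpro 16plex LC-MS/MS after channel sums were equalised. It was obtained as the supernatant after 21,000xg for 90 min from pooled aliquots of K562 cells (2×10^6 cells/mL, 10 μM compound, 30 min) heated for 3 min across 48°C-58°C and extracted in PBS with 0.5% NP-40 at 4°C. Thermal stability values are relative to control samples and come from duplicates. They are given as log2 fold changes.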

[2] = compound: CC1=C(C=C(C=C1)NC(=O)C2=CC(=CC=C2)N(C)C)NC(=O)C3=CC=C(C=C3)O
Method in brief: as §1

[3] = compound: CC1=CC=C(C=C1)SC2=C3C=C(SC3=CN=C2)C(=O)N
Method in brief: as §1

[4] = compound: CC1=NC(=CC=C1)C2=C(N=C(N2)C(C)(C)C)C3=CC4=NC=CN=C4C=C3
Method in brief: as §1

Nexturastat A = compound: CCCCN(Cc1ccc(C(=O)NO)cc1)C(=O)Nc1ccccc1 [Nexturastat A]
Method in brief: as §1

vemurafenib = compound: CCCS(=O)(=O)Nc1ccc(F)c(C(=O)c2c[nH]c3ncc(-c4ccc(Cl)cc4)cc23)c1F [vemurafenib]
Method in brief: as §1

[5] = compound: CCCS(=O)(=O)Nc1ccc(F)c(C(=O)c2c[nH]c3ncc(Cl)cc23)c1F
Method in brief: as §1

[6] = compound: CCCc1cc(C)[nH]c(=O)c1CNC(=O)c1cc(-c2ccnc(N3CCN(C)CC3)c2)cc2c1cnn2C(C)C
Method in brief: as §1

givinostat = compound: CCN(CC)Cc1ccc2cc(COC(=O)Nc3ccc(C(=O)NO)cc3)ccc2c1 [givinostat]
Method in brief: as §1

barasertib = compound: CCN(CCCOc1ccc2c(Nc3cc(CC(=O)Nc4cccc(F)c4)[nH]n3)ncnc2c1)CCOP(=O)(O)O [barasertib]
Method in brief: as §1

[7] = compound: CC[C@@H]1C(=O)N(C)c2cnc(Nc3ccc(C(=O)NC4CCN(C)CC4)cc3OC)nc2N1C1CCCC1
Method in brief: as §1

volasertib = compound: CC[C@@H]1C(=O)N(C)c2cnc(Nc3ccc(C(=O)N[C@H]4CC[C@H](N5CCN(CC6CC6)CC5)CC4)cc3OC)nc2N1C(C)C [volasertib]
Method in brief: as §1

[8] = compound: CC[C@H](C)N1C=C(C2=C(C=C(C=C21)C3=CN=C(C=C3)N4CCNCC4)C(=O)NCC5=C(C=C(NC5=O)C)C)C
Method in brief: as §1

epoxomicin = compound: CC[C@H](C)[C@@H](C(=O)N[C@@H]([C@@H](C)O)C(=O)N[C@@H](CC(C)C)C(=O)[C@]1(CO1)C)NC(=O)[C@H]([C@@H](C)CC)N(C)C(=O)C [epoxomicin]
Method in brief: as §1

[9] = compound: CCn1c(C(=O)N(C2CC2)C2CC2)cc2c3c(ncn3C)c(Nc3cc(C)n(C)n3)nc21
Method in brief: as §1

[10] = compound: CCn1cc(-c2ccnc3[nH]c(-c4cccc(CN(C)C)c4)cc23)c(-c2ccc(NC(=O)N(C)C)cc2)n1
Method in brief: as §1

[11] = compound: CN(C)CC(=O)Nc1ccc2[nH]c(=O)c3ccccc3c2c1
Method in brief: as §1

rosiglitazone = compound: CN(CCOC1=CC=C(C=C1)C[C@H]2C(=O)NC(=O)S2)C3=CC=CC=N3 (racemic) [rosiglitazone]
Method in brief: as §1

[12] = compound: CN1C2=C(C3=C1C(=O)N(N=C3)CC4=CC(=CC=C4)N)SC(=C2)S(=O)C
Method in brief: as §1

[13] = compound: CN1CCC(CNc2ccc3ncc(-c4cccc(OC(F)(F)F)c4)n3n2)CC1
Method in brief: as §1

UniProt Q8NBL1, sequence (Q8NBL1 whole entry, looked up): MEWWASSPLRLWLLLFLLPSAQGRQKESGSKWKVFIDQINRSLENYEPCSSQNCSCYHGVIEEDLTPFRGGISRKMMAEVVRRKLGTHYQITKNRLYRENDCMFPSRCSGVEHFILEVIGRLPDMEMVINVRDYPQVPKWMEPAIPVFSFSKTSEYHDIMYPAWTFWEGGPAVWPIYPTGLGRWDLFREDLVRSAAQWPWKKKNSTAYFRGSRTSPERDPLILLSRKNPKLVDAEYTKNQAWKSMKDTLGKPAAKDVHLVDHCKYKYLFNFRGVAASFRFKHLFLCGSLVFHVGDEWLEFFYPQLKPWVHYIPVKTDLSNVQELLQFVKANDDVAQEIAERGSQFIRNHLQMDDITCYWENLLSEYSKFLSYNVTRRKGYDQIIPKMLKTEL
UniProt Q04759, sequence (Q04759 whole entry, looked up): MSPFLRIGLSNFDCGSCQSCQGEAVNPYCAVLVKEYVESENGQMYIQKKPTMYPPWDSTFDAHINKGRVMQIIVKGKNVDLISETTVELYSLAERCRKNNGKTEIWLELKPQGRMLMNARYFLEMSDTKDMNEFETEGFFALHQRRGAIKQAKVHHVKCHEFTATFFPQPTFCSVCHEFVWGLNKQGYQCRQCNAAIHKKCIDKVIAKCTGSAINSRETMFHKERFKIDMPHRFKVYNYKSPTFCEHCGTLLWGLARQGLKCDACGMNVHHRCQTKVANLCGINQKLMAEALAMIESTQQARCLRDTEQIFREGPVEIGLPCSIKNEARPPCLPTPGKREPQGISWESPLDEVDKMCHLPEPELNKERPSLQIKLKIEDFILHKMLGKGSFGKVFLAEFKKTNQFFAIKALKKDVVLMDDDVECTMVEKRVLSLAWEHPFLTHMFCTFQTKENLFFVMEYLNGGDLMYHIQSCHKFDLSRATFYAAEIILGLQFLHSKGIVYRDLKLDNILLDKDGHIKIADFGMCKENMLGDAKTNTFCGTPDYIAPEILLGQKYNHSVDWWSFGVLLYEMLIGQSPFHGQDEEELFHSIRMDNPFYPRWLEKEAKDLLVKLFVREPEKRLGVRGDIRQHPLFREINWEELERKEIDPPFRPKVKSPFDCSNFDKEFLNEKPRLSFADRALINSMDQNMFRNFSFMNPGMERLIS
UniProt P53609, sequence (P53609 whole entry, looked up): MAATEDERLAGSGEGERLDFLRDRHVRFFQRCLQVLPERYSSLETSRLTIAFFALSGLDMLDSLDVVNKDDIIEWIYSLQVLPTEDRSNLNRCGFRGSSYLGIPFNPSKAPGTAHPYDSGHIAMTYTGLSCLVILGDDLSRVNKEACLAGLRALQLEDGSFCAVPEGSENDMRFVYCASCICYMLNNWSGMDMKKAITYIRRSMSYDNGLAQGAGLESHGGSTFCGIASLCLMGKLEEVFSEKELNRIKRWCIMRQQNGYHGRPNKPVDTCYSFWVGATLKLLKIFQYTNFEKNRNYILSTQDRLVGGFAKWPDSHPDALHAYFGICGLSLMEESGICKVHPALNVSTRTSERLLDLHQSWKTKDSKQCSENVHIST
UniProt Q15365, sequence (Q15365 whole entry, looked up): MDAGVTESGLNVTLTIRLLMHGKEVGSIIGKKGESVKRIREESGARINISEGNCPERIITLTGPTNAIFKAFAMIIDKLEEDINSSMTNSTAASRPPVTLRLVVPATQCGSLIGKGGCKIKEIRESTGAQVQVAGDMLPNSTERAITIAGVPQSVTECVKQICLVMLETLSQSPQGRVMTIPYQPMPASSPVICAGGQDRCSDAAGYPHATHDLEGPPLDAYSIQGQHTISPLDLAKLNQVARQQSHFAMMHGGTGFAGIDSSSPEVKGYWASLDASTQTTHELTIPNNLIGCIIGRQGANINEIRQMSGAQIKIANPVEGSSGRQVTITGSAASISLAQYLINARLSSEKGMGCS
UniProt Q13362, sequence (Q13362 whole entry, looked up): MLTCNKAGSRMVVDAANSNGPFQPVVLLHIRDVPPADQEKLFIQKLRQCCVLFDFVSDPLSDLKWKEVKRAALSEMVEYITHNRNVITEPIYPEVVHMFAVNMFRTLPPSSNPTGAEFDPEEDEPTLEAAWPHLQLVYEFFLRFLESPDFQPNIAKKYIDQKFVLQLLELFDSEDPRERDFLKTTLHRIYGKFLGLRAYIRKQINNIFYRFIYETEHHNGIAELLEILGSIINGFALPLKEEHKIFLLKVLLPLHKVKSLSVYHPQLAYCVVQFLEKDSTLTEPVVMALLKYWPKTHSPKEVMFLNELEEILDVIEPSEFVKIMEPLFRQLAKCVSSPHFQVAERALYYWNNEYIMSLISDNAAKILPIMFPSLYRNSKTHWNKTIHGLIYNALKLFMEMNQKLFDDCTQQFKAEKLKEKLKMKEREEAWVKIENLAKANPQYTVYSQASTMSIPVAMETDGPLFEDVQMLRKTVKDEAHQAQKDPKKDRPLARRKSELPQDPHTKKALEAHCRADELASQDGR
UniProt P35998, sequence (P35998 whole entry, looked up): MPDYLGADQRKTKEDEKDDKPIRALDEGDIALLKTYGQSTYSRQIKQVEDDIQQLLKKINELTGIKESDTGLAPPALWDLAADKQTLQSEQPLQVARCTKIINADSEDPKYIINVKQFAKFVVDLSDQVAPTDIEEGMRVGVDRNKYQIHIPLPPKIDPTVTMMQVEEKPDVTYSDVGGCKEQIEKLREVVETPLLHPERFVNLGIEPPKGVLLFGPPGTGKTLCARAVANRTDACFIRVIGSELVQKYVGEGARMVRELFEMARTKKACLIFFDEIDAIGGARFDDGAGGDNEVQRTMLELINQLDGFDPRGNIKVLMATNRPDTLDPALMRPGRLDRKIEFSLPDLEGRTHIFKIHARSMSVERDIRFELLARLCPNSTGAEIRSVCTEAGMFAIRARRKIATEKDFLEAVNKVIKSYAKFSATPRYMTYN
UniProt Q5VTL8, sequence (Q5VTL8 whole entry, looked up): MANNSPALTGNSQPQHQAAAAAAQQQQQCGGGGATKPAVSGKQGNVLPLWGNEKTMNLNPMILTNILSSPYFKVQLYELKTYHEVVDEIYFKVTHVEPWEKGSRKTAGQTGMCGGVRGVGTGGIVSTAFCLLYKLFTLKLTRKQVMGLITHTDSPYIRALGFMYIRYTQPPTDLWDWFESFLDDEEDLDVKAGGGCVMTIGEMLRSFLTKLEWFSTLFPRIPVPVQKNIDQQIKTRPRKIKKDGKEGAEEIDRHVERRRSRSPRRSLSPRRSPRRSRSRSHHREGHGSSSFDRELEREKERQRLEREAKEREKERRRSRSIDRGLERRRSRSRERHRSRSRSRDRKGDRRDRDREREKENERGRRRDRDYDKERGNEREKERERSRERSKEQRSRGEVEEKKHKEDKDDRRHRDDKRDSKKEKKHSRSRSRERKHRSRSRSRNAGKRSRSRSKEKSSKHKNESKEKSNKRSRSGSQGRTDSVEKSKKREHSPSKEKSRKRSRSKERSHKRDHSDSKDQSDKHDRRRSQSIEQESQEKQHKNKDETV
UniProt Q8N4L2, sequence (Q8N4L2 whole entry, looked up): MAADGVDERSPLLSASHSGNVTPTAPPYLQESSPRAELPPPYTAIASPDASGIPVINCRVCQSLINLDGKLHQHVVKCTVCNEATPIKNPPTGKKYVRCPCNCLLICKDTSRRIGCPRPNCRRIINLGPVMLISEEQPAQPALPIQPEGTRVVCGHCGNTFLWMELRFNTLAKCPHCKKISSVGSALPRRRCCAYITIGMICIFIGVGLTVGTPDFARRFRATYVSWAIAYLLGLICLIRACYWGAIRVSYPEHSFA
UniProt Q13523, sequence (Q13523 whole entry, looked up): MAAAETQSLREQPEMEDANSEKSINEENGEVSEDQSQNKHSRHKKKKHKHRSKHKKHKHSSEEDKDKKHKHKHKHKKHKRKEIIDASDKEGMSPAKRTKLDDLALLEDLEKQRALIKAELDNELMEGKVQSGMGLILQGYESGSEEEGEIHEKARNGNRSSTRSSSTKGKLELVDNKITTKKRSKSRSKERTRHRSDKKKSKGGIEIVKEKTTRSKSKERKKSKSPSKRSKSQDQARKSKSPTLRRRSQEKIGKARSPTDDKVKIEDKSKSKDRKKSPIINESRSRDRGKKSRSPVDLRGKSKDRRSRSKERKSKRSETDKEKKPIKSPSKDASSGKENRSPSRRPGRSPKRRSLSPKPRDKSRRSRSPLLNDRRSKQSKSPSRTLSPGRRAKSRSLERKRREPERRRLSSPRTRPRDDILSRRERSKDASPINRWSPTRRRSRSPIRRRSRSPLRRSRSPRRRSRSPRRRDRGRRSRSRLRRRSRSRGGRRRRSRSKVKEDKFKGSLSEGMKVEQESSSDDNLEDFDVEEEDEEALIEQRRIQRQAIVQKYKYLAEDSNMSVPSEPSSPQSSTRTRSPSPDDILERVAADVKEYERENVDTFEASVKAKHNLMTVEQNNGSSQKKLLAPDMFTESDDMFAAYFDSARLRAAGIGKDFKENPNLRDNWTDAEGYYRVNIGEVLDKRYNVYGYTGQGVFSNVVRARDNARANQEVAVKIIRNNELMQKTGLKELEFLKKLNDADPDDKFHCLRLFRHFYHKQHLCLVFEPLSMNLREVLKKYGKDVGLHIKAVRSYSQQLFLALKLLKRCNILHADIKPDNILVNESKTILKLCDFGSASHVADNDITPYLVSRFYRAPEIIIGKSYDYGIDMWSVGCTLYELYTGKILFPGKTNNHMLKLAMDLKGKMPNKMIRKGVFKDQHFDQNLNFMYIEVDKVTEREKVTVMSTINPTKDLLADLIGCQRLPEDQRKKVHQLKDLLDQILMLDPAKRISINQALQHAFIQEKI
UniProt Q92871, sequence (Q92871 whole entry, looked up): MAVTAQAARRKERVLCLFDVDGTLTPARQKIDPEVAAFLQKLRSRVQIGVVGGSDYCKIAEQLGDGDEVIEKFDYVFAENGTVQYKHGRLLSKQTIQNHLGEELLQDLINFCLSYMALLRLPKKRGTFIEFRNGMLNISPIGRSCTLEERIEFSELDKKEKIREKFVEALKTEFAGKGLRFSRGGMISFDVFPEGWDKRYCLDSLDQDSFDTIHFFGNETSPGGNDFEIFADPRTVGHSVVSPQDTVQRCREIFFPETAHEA

Target | log2 fold change [1] | log2 fold change [2] | log2 fold change [3] | log2 fold change [4] | log2 fold change (Nexturastat A) | log2 fold change (vemurafenib) | log2 fold change [5] | log2 fold change [6] | log2 fold change (givinostat) | log2 fold change (barasertib) | log2 fold change [7] | log2 fold change (volasertib) | log2 fold change [8] | log2 fold change (epoxomicin) | log2 fold change [9] | log2 fold change [10] | log2 fold change [11] | log2 fold change (rosiglitazone) | log2 fold change [12] | log2 fold change [13]
PCBP1 (UniProt Q15365) | 0.034 | -0.037 | 0.112 | 0.067 | -0.038 | 0.022 | 0.097 | -0.011 | 0.013 | 0.021 | -0.1 | -0.268 (active) | 0.04 | 0.025 | -0.065 | 0.025 | 0.039 | 0.035 | 0.009 | -0.129
PRPF38B (UniProt Q5VTL8) | -0.001 | 0.001 | -0.012 | 0.015 | -0.011 | 0.043 | 0.042 | -0.006 | 0.007 | 0.012 | -0.152 | -0.231 | 0.015 | -0.002 | -0.012 | -0.02 | -0.01 | 0.009 | 0.018 | -0.073
PRPF4B (UniProt Q13523) | -0.024 | 0.018 | -0.079 | -0.082 | 0.158 | 0.052 | 0.03 | -0.098 | 0.082 | -0.05 | 0.025 | -0.17 | 0.027 | -0.174 | -0.005 | 0.104 | -0.049 | 0.011 | 0.081 | 0.019
POGLUT1 (UniProt Q8NBL1) | -0.063 | -0.027 | -0.081 | -0.024 | -0.025 | -0.139 | -0.034 | 0.043 | 0.052 | -0.022 | 0.007 | -0.054 | 0.013 | 0.012 | -0.051 | 0.089 | -0.083 | -0.019 | 0.039 | 0.26 (active)
PRKCQ (UniProt Q04759) | 0.013 | -0.043 | 0.073 | -0.004 | -0.055 | 0.015 | 0.065 | -0.065 | 0.052 | 0.03 | -0.11 | -0.17 | 0.031 | 0.001 | -0.028 | -0.047 | 0.021 | 0.049 | -0.014 | -0.496 (active)
POLR2D (UniProt O15514) | -0.022 | -0.005 | 0.002 | 0.004 | 0.027 | 0.046 | -0.006 | -0.014 | -0.267 | -0.031 | 0.206 | 0.135 | -0.017 | 0.17 | 0.11 | 0.043 | -0.02 | -0.02 | -0.101 | 0.056
PGGT1B (UniProt P53609) | -0.062 | 0.006 | 0.002 | 0.035 | -0.073 | -0.022 | -0.023 | -0.025 | 0.009 | 0.035 | 0.056 | 0.098 | 0.004 | -0.011 | 0.031 | -0.026 | -0.009 | 0.032 | -0.101 | -0.008
PSMC2 (UniProt P35998) | 0.011 | 0.02 | -0.012 | -0.069 | 0.011 | -0.014 | -0.041 | 0.036 | -0.032 | -0.053 | 0.042 | 0.169 | -0.019 | -0.324 (active) | 0.012 | 0.024 | -0.018 | -0.044 | 0.023 | 0.039
PPP2R5C isoform 4 (UniProt Q13362) | -0.016 | 0.004 | 0.014 | -0.064 | 0.016 | 0.074 | -0.004 | -0.027 | -0.001 | 0.057 | -0.069 | -0.127 | 0.042 | 0.19 | 0.018 | -0.099 | -0.048 | 0.052 | -0.003 | -0.11
PMM1 (UniProt Q92871) | -0.164 | 0.007 | -0.037 | 0.027 | -0.037 | -0.007 | -0.012 | -0.165 | -0.013 | -0.003 | -0.029 | -0.239 | -0.024 | -0.002 | -0.025 | 0.08 | 0.009 | 0.047 | -0.061 | -0.018
POLR2G (UniProt P62487) | 0.025 | -0.033 | 0.059 | 0.057 | -0.015 | -0.022 | 0.009 | -0.038 | -0.094 | -0.019 | 0.215 | 0.276 | -0.075 | 0.054 | 0.06 | -0.003 | 0.02 | -0.01 | 0.002 | 0.081
POLR2A (UniProt P24928) | -0.009 | -0.049 | 0.064 | 0.018 | 0.001 | 0.002 | 0.071 | -0.023 | -0.024 | 0.024 | 0.093 | -0.034 | 0.006 | 0.004 | -0.058 | 0.022 | 0.041 | 0.007 | -0.052 | 0.156
PIP4P2 (UniProt Q8N4L2) | 0.107 | -0.03 | -0.006 | -0.002 | -0.092 | -0.013 | 0.041 | -0.045 | -0.067 | 0 | -0.092 | -0.054 | -0.07 | -0.192 | 0.053 | 0.004 | -0.018 | 0.008 | -0.016 | -0.375 (active)
